The structures appear in SMILES notation. Several values for one entry are separate records, joined by “and”; a condition that tells them apart may be missing. Identical values can stand only once. The source holds several records for some structures; these can differ, active in one and inactive in another. Activity calls are given as the source filed them. Rule for the calls: active = hit-call score of the fitted dose curve at least 0.9, where 1 is the maximum; inactive = score below 0.9.

A short description of this assay: APR_HepG2_MitoMass_72hr: Apredica 72-hour HepG2 Assay for Mitochondrial Mass (AID 2282924).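 Note: MitoTracker Red CMXRos stain intensity per cell imaged as mitochondrial mass.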 To be noted: high-content imaging, actives raise or lower the signal. In a few lines: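 Read-out: MitoTracker Red fluorescence intensity from automated imaging (20x, six fields per well) in human HepG2 liver cells. Dosing ran 72 hr, 0.39–200 uM, 0.5% DMSO; bidirectional curve fitting versus DMSO baseline.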
As for `O=C(O)COc1nc(Cl)c(Cl)cc1Cl`, the compound was called inactive. `CC(C)(C)c1ccc(CSc2cnn(C(C)(C)C)c(=O)c2Cl)cc1`: the call was inactive. In the case of `COC(=O)C(C)Oc1ccc(Oc2ccc(Cl)cc2Cl)cc1` (configuration not stated), the compound was classed as inactive. With `CCOC(=O)C(Cl)Cc1cc(-n2nc(C)n(C(F)F)c2=O)c(F)cc1Cl` (configuration not stated), the result was inactive.

Take `CC1=C(C(=O)Nc2ccccc2)SCCO1`: the outcome was inactive. Take `COc1cnc(OC)n2nc(NS(=O)(=O)c3c(OCC(F)F)cccc3C(F)(F)F)nc12`: the compound was called inactive. One may read the AC50 as the concentration at which the activity in the assay is half-maximal. In the case of `CO/C=C(/C(=O)OC)c1ccccc1Oc1cc(Oc2ccccc2C#N)ncn1`, the concentration at half-maximal activity (AC50) is 1.68 µM (active) and 3.44 µM (active); the result was inactive.

As to `CCOC(=O)CC(SP(=S)(OC)OC)C(=O)OCC` (configuration not stated), the outcome was inactive. As to `CC(C)Oc1cc(-n2nc(C(C)(C)C)oc2=O)c(Cl)cc1Cl`, the call was inactive. On the same count and under the same terms, for `N#CC(CCc1ccc(Cl)cc1)(Cn1cncn1)c1ccccc1` (configuration not stated) the value was “inactive”; for `Cc1c(F)c(F)c(COC(=O)C2C(/C=C(\Cl)C(F)(F)F)C2(C)C)c(F)c1F` (configuration not stated), “inactive”; for `COc1nc(C)nc(NC(=O)NS(=O)(=O)c2ccccc2Cl)n1`, “inactive”. As for `CCCCNC(=O)n1c(NC(=O)OC)nc2ccccc21`, the AC50 is 13 µM (active). For the compound `COC(=O)c1ccccc1C(=O)OC`, the outcome was inactive.

Turning to `COP(=S)(OC)Oc1nc(Cl)c(Cl)cc1Cl`, the result was inactive.

`Cc1cc(Cl)ccc1OCC(=O)O`: the outcome was inactive. For the compound `CON(C)C(=O)Nc1ccc(Cl)c(Cl)c1`, the AC50 is 67 µM (active).

With `COc1ccc(C(c2ccc(OC)cc2)C(Cl)(Cl)Cl)cc1`, the compound was called inactive. For `CCNc1nc(Cl)nc(NCC)n1`, the compound was called inactive. For the compound `CCCN(CCC)c1c([N+](=O)[O-])cc(S(N)(=O)=O)cc1[N+](=O)[O-]`, the AC50 is 94.8 µM (active) and the compound was called inactive.

These data come from PubChem BioAssay (EPA / NIEHS).
